# In PubChem BioAssay (NCATS):
# Inconclusive results are not listed. Where a call stands in place of a potency, no number is given. Activity calls are given as the source filed them. The call rests on the fitted dose curve; in most records, active means well fitted inhibition curve with a large enough effect; inconclusive means small, poorly fitted or top-dose-only effect; inactive means flat fitted curve, though single readings scatter.
# Target: Glutathione peroxidase 1 (Homo sapiens) (UniProt P07203)
# Sequence (P07203 whole entry, looked up): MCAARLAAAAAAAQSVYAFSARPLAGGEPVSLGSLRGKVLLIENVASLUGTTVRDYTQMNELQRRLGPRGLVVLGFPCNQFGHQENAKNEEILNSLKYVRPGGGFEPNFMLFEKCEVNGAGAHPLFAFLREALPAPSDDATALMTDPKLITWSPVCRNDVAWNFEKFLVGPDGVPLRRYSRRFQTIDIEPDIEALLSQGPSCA
# Assay: Primary qHTS Assay for Inhibitors of Recombinant Selenoprotein Glutathione Peroxidase 1 (GPX1) (AID 1845191)
# Conditions: recombinant GPX1, GR-coupled NADPH fluorescence, 15 min; series mostly up to 27.7 µM
# In short: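 Recombinant GPX1 (10 nM final) was preincubated with compound for 30 min at room temperature, then reacted with 1 mM GSH, 0.5 mM CHP, 0.5 mM NADPH and 100 nM glutathione reductase; NADPH fluorescence (340/450 nm) was read at 0 and 15 min.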
# Further: nearly all actives have a fitted effect of over 65% in size.
row,Compound,Potency
1,C=C1CC[C@@H]2C(C)(C)CCC[C@@]2(C)[C@@H]1CC/C(=C/C(=O)OC)COC(C)=O,inactive
2,CCC(C)/C=C(C)/C=C/C1=CC2=CC(=O)C(C)(O)C(OC(C)=O)C2CO1 (stereo unspecified),inactive
3,COc1ccc2[nH]c(S(=O)Cc3ncc(C)c(OC)c3C)nc2c1 (stereo unspecified),inactive
4,NC[C@@H]1O[C@@H](O[C@@H]2[C@@H](O[C@@H]3O[C@H](CO)[C@@H](O)[C@H]3O)[C@H](O)[C@@H](N)C[C@H]2N)[C@@H](N)[C@H](O)[C@H]1O,inactive
5,CC1(C)[C@@H]2CC=C(CO[C@@H]3O[C@H](CO[C@@H]4OC[C@H](O)[C@H](O)[C@H]4O)[C@@H](O)[C@H](O)[C@H]3O)[C@H]1C2,inactive

# Target: Phospholipid hydroperoxide glutathione peroxidase GPX4 (Homo sapiens) (UniProt P36969)
# Sequence (P36969 whole entry, looked up): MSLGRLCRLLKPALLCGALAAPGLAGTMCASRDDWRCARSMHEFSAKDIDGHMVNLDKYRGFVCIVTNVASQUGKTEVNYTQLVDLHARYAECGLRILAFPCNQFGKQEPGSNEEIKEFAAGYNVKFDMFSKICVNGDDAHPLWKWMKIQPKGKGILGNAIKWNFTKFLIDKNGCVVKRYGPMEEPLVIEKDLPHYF
# Assay: Primary qHTS Assay for Inhibitors of Recombinant Selenoprotein Glutathione Peroxidase 4 (GPX4) (AID 1845192)
# Conditions: recombinant GPX4, GR-coupled NADPH fluorescence, 15 min; series mostly up to 27.8 µM
# In short: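 GR-coupled readout: 100 nM GR, 1 mM GSH, 0.5 mM NADPH; NADPH fluorescence (ex 340/em 450 nm) read at t=0 and after 15 min RT. GPX4 200 nM, preincubated 30 min with compound; substrate 0.5 mM CHP.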
row,Compound,Potency
1,CCOC(=O)C(CCc1ccccc1)NC(C)C(=O)N1Cc2ccccc2CC1C(=O)O (stereo unspecified),inactive
2,CC1(C)CC[C@]2(C(=O)O)CC[C@]3(C)C(=CCC4[C@@]5(C)CC[C@H](O[C@H]6O[C@H](C(=O)O)[C@@H](O)[C@H](O[C@@H]7O[C@H](CO)[C@H](O)[C@H](O)[C@H]7O)[C@H]6O)C(C)(C)C5CC[C@]43C)[C@@H]2C1 (stereo partly specified),inactive
3,NC1=NC2(c3cc(NC(=O)c4ccc(F)cn4)ccc3F)COCC2CS1 (stereo unspecified),inactive
4,C[C@@H]1CC[C@]2(C(=O)O[C@@H]3O[C@H](CO[C@@H]4O[C@H](CO)[C@@H](O[C@@H]5O[C@@H](C)[C@H](O)[C@@H](O)[C@H]5O)[C@H](O)[C@H]4O)[C@@H](O)[C@H](O)[C@H]3O)CC[C@]3(C)C(=CCC4[C@@]5(C)C[C@@H](O)[C@H](O)[C@@](C)(CO)C5CC[C@]43C)C2[C@H]1C (stereo partly specified),inactive
5,COC(=O)C1C(O)CCC2CN3CCc4c([nH]c5ccccc45)C3CC21 (stereo unspecified),inactive
6,O=C(N[C@H](Cc1ccccc1)C(=O)O)c1sc2cc(F)ccc2c1Cl,inactive
7,CC(C)C[C@H](NC(=O)[C@@H]1O[C@H]1C(=O)O)C(=O)NCCCCN=C(N)N,inactive
8,CC(=O)Nc1cccc2c1c(Sc1ccc(Cl)cc1)c(C)n2CC(=O)O,inactive
9,COc1cccc(OC)c1-c1ccc(C[C@H](NC(=O)c2c(Cl)cccc2Cl)C(=O)O)cc1,inactive
10,Oc1ccc2c(-c3c(-c4ccccn4)nn4c3CCC4)ccnc2c1,inactive
11,Cc1sc(C)c(C(=O)NC2(c3ccc(C(=O)O)cc3)CC2)c1Cc1ccc(C(F)(F)F)cc1,inactive
12,COC(=O)c1cc(OC)cc(OC)c1C(=O)c1c(OC)cc2c(c1O)C1CCC(O)C(C)(O2)O1 (stereo unspecified),inactive
13,CC[C@H](NC(=O)c1c(O)c(-c2ccccc2)nc2ccccc12)c1ccccc1,inactive
14,CC(C)C1CCC(C(=O)N[C@@H](Cc2ccccc2)C(=O)O)CC1 (stereo partly specified),inactive
15,COc1cn(-c2ccc(-n3cccn3)cc2F)nc(-c2ccnn2-c2ccccc2)c1=O,inactive
16,CC1OC(OC2C(OC(=O)[C@]34CCC(C)(C)C[C@H]3C3=CCC5[C@@]6(C)CC[C@H](OC7OC(C(=O)O)C(O)C(O)C7O)C(C)(C)C6CC[C@@]5(C)[C@]3(C)CC4O)OC(CO)C2O)C(O)C(O)C1OC1OCC(O)C(O)C1O (stereo partly specified),inactive
17,CC1(C)CC=C(c2cnc3ccccc3c2)c2cc(C(=O)Nc3ccc(C(=O)O)cc3)ccc21,inactive
18,COc1ccnc2[nH]cc(C(=O)C(=O)N3CCN(C(=O)c4ccccc4)CC3C)c12 (stereo unspecified),inactive
19,CN(C)CCC[C@]1(c2ccc(F)cc2)OCc2cc(C#N)ccc21,inactive
20,CCC(C)C1NC(=O)C2C(C)CCN2C(=O)C(CC(O)CO)OC(=O)CCNC(=O)C(C)N(C)C(=O)C(C(C)C)N(C)C1=O (stereo unspecified),inactive
21,CCCSc1nc(NC2CC2c2ccc(F)c(F)c2)c2nnn(C3CC(OCCO)C(O)C3O)c2n1 (stereo unspecified),inactive
22,COc1c(O[C@@H]2O[C@H](CO)[C@@H](O)[C@H](O)[C@H]2O)c(CCC(=O)O)cc2ccoc12,inactive
23,CC1(C)C2CC[C@]3(C)C(C(=O)C=C4[C@H]5C[C@@](C)(C(=O)O)CC[C@]5(C)CC[C@]43C)[C@@]2(C)CC[C@@H]1O (stereo partly specified),inactive
24,CCc1nnc(NS(=O)(=O)c2ccc(NC(=S)NC(=O)/C=C/c3ccc(F)cc3)cc2)s1,inactive
25,C=CC(C)(O)CCC1C(C)(O)CCC2C(C)(C)CCCC21C (stereo unspecified),inactive
26,C[C@@H]1O[C@@H](OC2C(O[C@H]3[C@H](O[C@H]4CC[C@@]5(C)C(CC[C@]6(C)C5CC=C5C7CC(C)(C)CC(O)[C@]7(C)CC[C@]56C)C4(C)C)O[C@H](C(=O)O)[C@@H](O)[C@@H]3O)OC(CO)C(O)C2O)[C@H](O)[C@H](O)[C@H]1O (stereo partly specified),inactive
